# Screening results from PubChem.
# Hits are enriched below; roughly 2.4% of the tested compounds scored in any of these assays.
# D2 PAM-1: HTS Assay for Positive Allosteric Modulators of the Human D2 Dopamine Receptor: Primary Screen for Potentiators; HEK293 T-REx D2, calcium flux, EC20 dopamine potentiation; potentiation, % at 10 µM; hit rate 0.34% among 340,000; D(2) dopamine receptor (Homo sapiens), P14416; AID 485347, 2010;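 active means potentiation over 3 SD above the plate norm, cut at about 30% in these data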; further: 0% is about no effect
# Target sequence (P14416 whole entry, looked up): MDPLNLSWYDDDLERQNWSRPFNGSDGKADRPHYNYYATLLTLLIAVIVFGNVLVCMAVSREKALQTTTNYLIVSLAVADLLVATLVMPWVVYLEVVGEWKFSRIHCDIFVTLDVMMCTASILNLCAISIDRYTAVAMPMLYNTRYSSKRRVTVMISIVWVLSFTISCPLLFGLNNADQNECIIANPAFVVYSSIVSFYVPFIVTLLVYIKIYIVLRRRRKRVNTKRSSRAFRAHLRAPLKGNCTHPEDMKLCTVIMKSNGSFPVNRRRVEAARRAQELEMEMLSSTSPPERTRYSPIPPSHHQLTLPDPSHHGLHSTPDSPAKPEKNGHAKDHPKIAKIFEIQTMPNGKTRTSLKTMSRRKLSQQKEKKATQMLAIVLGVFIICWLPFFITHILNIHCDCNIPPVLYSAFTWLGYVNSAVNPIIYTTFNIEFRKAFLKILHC
#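 Calcium flux readout, no-wash dye, 1 read/s. Inducible HEK293 Trex D2 line, overnight 30 C. Compound alone 180 s (agonist flags), then EC20 dopamine, another 180 s to score potentiation.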
# D2 antag: HTS Assay for Allosteric Antagonists of the Human D2 Dopamine Receptor: Primary Screen for Antagonists; hit rate 2% among 340,000; HEK293 TREx D2 cells, calcium flux, dopamine EC80; D(2) dopamine receptor (Homo sapiens), P14416; inhibition, % at 10 µM; in the data active means inhibition above about 30%; inactive means below that, where a call was filed; further: 0% is about no effect
#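 Calcium flux kinetic readout in an inducible HEK293 TREx D2 line plated overnight at 30 C. After 180 s compound exposure, an EC80 dopamine challenge follows with another 180 s kinetic read to detect antagonism.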
# D2 ag-1: Beta-Arrestin HTS for Positive Allosteric Modulators of the Human D2 Dopamine Receptor: Agonists; activation, % (test concentration not listed); hit rate 0.084% among 360,000; D(2) dopamine receptor (Homo sapiens), P14416; DiscoveRx PathHunter D2 beta-arrestin, luminescence, 90 min; 100% = 57 uM dopamine signal; AID 624465, 2012; in the data active means activation above about 40%; inconclusive means between about 15% and that limit
#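 Agonist mode: compounds alone added to overnight-plated D2 PathHunter cells for 90 min at 37 C, with 57 uM final dopamine (EC100) defining full response. Beta-arrestin recruitment detected by chemiluminescent reagent, read after 1 h at ambient temperature.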
# D2 PAM-2: Beta-Arrestin HTS for Positive Allosteric Modulators of the Human D2 Dopamine Receptor: Potentiators; AID 624464, 2012; hit rate 0.23% among 360,000; D(2) dopamine receptor (Homo sapiens), P14416; potentiation, % (concentration not given with the values); DiscoveRx D2 beta-arrestin cells, luminescence, 90 min; 100% = 57 uM dopamine signal; in the data active means potentiation above about 50%; inconclusive means mostly about 30% to 49%
#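 PathHunter D2 cells, attached overnight at 37 deg C, received compound in DMSO plus dopamine at EC20 (50 nM final) for 90 min at 37 deg C. Beta-arrestin recruitment was read as luminescence after 1 h with detection reagent at ambient temperature.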
# D2 ag-2: HTS Assay for Allosteric Agonists of the Human D2 Dopamine Receptor: Primary Screen for Agonists; D(2) dopamine receptor (Homo sapiens), P14416; activation, % at 2 µM; AID 485358, 2010; HEK293 T-REx D2 cells, calcium flux agonist mode; hit rate 0.53% among 340,000;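 active means activation over 3 SD above normal in the single-dose calcium agonist read, cut at about 30% in these data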; further: 0% is about no effect
#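 Tetracycline-induced HEK293 T-REx cells with force-coupled D2 receptor, plated overnight at 30 C, loaded with no-wash calcium dye. After a 10 s baseline, compound was pin-added and calcium flux read kinetically for 180 s; calcium rises flagged agonists.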
# * = called active by the depositor; ? = inconclusive; . = not tested or not shown.
SMILES,D2 PAM-1,D2 antag,D2 ag-1,D2 PAM-2,D2 ag-2
COCCN(C(=O)CCC(=O)Nc1cc(C)on1)C(C(=O)NC(C)(C)C)c1ccc(OC)cc1 (centres undefined),-20,10,-10,-2,8
COC(=O)c1sc(-c2ccccc2)cc1NC(=O)Nc1ccc(F)cc1,0,.,.,.,-1
CCc1ccc(N2CC(C(=O)Nc3nc4ccc(S(C)(=O)=O)cc4s3)CC2=O)cc1 (centres undefined),-11,37*,-2,-3,0
CC(C)[C@H](NC(N)=O)C(=O)NCCc1ccc(Cl)cc1,-2,-4,-4,-3,0
CN(CCOc1ccccc1)Cc1ccccc1,.,.,12,-10,.
O=C(NCCN1C(=O)S/C(=C\c2ccccc2)C1=O)C1CCN(S(=O)(=O)c2cccs2)CC1,-11,33*,-2,-9,1
Cc1ccc(C(=O)Nc2nnc(SCc3cc(=O)n4ccc(C)cc4n3)s2)cc1,0,.,.,.,2
COc1ccccc1N1CCN(C(=O)CCS(=O)(=O)c2cc(Br)cc3c2N(C(=O)C2CC2)CC3)CC1,12,.,.,.,1
Nc1ccc(/C=C/C(=O)c2cccs2)cc1,-27,60*,1,-2,26
O=C(Cn1nc(-c2ccccc2)c2cnc3ccccc3c21)Nc1ccccc1,-6,.,.,.,0
Cc1ccc(S(=O)(=O)C2(C(=O)NC3CCCC3)CC2)cc1,35*,-1,2,8,0
CCOC(=O)C1CCN(Cc2cc(C(C)C)c(O)c(C(C)C)c2)CC1,-21,45*,-13,-18,22
Cc1cc(C(=O)NCCN2CCN(c3cccc(Cl)c3)CC2)n(-c2ccccc2)n1,-5,12,-4,-8,-3
O=C(COC(=O)CCNS(=O)(=O)c1ccccc1F)Nc1nnc(-c2ccccc2)o1,-8,32*,-6,9,-1
CNc1nc(NC)nc(NNC(=O)c2ccccc2)n1,.,.,0,-10,.
N=c1oc2c3c4c(cc2cc1C(=O)Nc1ccccc1)CCCN4CCC3,-15,71*,4,23,95*
CSc1ncc2c(n1)-c1ccccc1N(Cc1ccc(Cl)cc1)S2(=O)=O,-3,.,.,.,0
Cc1ccc(C2C=C(c3ccccc3)Nc3nc(NS(=O)(=O)c4ccc(C)cc4)nn32)cc1 (centres undefined),-4,.,.,.,2
Cc1ccc(C)c(C(=O)N(Cc2nc(-c3ccc(Cl)cc3)no2)C(C)C)c1,-1,40*,0,0,1
Cc1ccc(C(=O)O)cc1NC(=O)c1cccs1,5,44*,1,10,0
CN(C)/C=C1\C(=O)Nc2ccccc21,-11,-4,-4,-20,0
CCOCCc1nn2c(=O)cc(COC(=O)C(CC)c3ccccc3)nc2s1 (centres undefined),-13,.,.,.,2
Cc1ccc(NC(=O)CCS(=O)(=O)c2ccc(Br)s2)c(Br)c1,-1,.,.,.,.
CC(Oc1ccc(F)cc1)C(=O)Nc1cc(S(=O)(=O)N2CCCCC2)ccc1N1CCOCC1 (centres undefined),2,37*,0,3,0
CC(=O)Nc1ccc(N(C(=O)c2ccco2)C(C(=O)NC2CCCCC2)c2ccccc2)cc1 (centres undefined),2,37*,0,-12,-1
SMILES,D2 PAM-1,D2 antag,D2 ag-1,D2 PAM-2,D2 ag-2
CCC(=O)N1CCc2cc(S(=O)(=O)N3CCCC3)ccc21,-18,-23,-1,-3,0
COC(=O)c1ccccc1NC(=O)CSc1nnc(-c2cccnc2)o1,.,7,-3,-10,-3
CCCCNC(=S)Nc1ccc(Cl)cc1,-3,4,-3,-21,1
CC(C)(C)c1ccc(NC(=O)c2ccccc2)c([N+](=O)[O-])c1,33*,15,-3,-6,3
COc1cccc(CNc2ccc([N+](=O)[O-])cc2C)c1,0,-7,-4,-28,-1
Fc1ccc(-n2cc(CNCCc3ccncc3)c(-c3ccccc3Cl)n2)cc1,-14,31*,-3,-9,1
CCOC(=O)C1CCN(C(=O)Cn2ncc3c4ccccc4n(Cc4ccc(F)cc4)c3c2=O)CC1,15,.,.,.,2
Nc1c2c(nc3c1CCC3)CCCC2,-7,31*,.,.,1
O=C(Nc1ccc(F)cc1F)c1ccc2c(O)c(S(=O)(=O)c3ccc(Cl)cc3)c(=O)[nH]c2c1,-6,.,.,.,0
COc1ccccc1C(=O)NCCC(=O)NCCC12CC3CC(CC(C3)C1)C2,-6,0,-4,-8,-1
COc1ccc(C(=O)CCN2CCN(c3ccccc3OC)CC2)cc1,-3,-7,-3,-15,-1
CCCN(CCC)CCCNC(=O)C1CCN(c2nc3ccc(CC)cc3s2)CC1,-14,.,.,.,3
c1ccc2c(c1)ncn2CCn1cnc2ccccc21,-3,-16,-4,-12,-1
COc1ccc(C(=O)NC2CC3CCCC(C2)N3Cc2ccccc2)cc1 (centres undefined),-22,82*,2,-11,0
COc1cc2c(cc1NC(=O)CSc1nnc(Cc3cccs3)n1C)oc1ccccc12,-1,14,-2,-18,0
Cc1ccc(NC(=O)CN2C(=O)NC(C)(c3ccc(Cl)cc3)C2=O)cc1 (centres undefined),1,-7,-3,-6,3
Cc1cc(C(=O)Nc2ccccc2C)on1,8,-3,-4,-4,0
COc1ccc(S(=O)(=O)/C(C#N)=C/Nc2ccccc2F)cc1,-2,40*,1,-6,0
CCOC(=O)Nc1sc(C(=O)N(CC)CC)c(C)c1C(=O)OCC,45*,-11,-6,-11,1
O=C(Cn1ccc(=O)[nH]c1=O)c1ccc([N+](=O)[O-])o1,.,.,47*,6,.
Cc1c(C(=O)NC2CCN(Cc3ccccc3)C2)oc2ccc(Br)cc12 (centres undefined),-25,38*,2,-20,-1
Cc1nnc2ccc(-c3ccc(NS(C)(=O)=O)cc3)nn12,15,33*,3,1,1
O=c1cc(CN2CCN(c3ccccc3)CC2)nc2scc(-c3ccccc3)n12,11,-6,?,-6,2
